# Assay results taken from PubChem BioAssay (EPA / NIEHS).
# Results filed as inconclusive are left out. Activity calls are given as the source filed them. Rule for the calls: active = hit-call score of the fitted dose curve at least 0.9, where 1 is the maximum; inconclusive = response in the unintended direction; inactive = score below 0.9.
# Target: Retinoic acid receptor alpha (Homo sapiens) (UniProt P10276)
# Experiment: NVS_NR_hRAR_Antagonist: NovaScreen (NVS) Nuclear Receptor Binding Assay for human Retinoic Acid Alpha Receptor Antagonism (RAR) (AID 2283358)
# Summary of the method: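 Cell-free TR-FRET binding assay on extracted receptor protein, run in antagonist mode; signal read 2 hours after chemical dosing. Loss of signal was fitted relative to DMSO baseline. Screened at 25 uM in duplicate, actives followed up in concentration series.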
# Sequence of Retinoic acid receptor alpha (Homo sapiens) (P10276 whole entry, looked up): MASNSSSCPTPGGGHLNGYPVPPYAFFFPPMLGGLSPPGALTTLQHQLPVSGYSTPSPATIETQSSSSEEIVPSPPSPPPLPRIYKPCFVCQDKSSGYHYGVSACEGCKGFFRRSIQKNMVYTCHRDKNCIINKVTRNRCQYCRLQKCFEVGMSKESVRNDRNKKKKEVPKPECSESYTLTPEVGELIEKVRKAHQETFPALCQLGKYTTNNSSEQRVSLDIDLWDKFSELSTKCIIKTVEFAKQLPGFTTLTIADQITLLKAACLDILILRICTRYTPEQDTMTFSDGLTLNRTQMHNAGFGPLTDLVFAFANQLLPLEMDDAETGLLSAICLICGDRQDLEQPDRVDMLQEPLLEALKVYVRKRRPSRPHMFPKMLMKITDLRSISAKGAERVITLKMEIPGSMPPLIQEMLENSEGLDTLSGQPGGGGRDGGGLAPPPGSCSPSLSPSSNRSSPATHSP
row,SMILES,outcome
1,N#Cc1nn(-c2c(Cl)cc(C(F)(F)F)cc2Cl)c(N)c1S(=O)C(F)(F)F (stereo unspecified),inactive
2,CO/C=C(/C(=O)OC)c1ccccc1Oc1cc(Oc2ccccc2C#N)ncn1,inactive
3,CCON=C(CC)C1=C(O)CC(c2c(C)cc(C)cc2C)CC1=O (stereo unspecified),inactive
4,CCCCOC(=O)c1ccccc1C(=O)OCCCC,inactive
5,CC(Oc1ccc(Cl)cc1Cl)C(=O)O (stereo unspecified),inactive
6,CCCC1COC(Cn2cncn2)(c2ccc(Cl)cc2Cl)O1 (stereo unspecified),inactive

# Target: human Peroxisome Proliferator-activated Receptor alpha (PPARa), PPARA (gene 5465) (UniProt Q07869)
# Sequence (Q07869 whole entry, looked up): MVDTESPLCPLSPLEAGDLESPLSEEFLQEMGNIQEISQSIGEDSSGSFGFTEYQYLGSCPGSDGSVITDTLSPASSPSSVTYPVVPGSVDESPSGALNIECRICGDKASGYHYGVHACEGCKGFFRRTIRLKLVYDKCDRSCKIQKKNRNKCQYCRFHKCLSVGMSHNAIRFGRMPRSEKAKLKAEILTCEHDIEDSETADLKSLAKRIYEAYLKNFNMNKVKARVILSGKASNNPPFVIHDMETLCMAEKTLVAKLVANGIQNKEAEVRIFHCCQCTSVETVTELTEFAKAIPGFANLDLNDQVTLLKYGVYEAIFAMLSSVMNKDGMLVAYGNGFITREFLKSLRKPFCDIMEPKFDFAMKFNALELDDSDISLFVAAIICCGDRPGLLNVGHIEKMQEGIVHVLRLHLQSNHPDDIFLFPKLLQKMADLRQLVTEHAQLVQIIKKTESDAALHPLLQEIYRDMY
# Experiment: NVS_NR_hPPARa: NovaScreen (NVS) Nuclear Receptor Binding Assay for human Peroxisome Proliferator-activated Receptor alpha (PPARa) (AID 2283359);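 note: activity means loss of TR-FRET signal versus DMSO baseline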
# Summary of the method: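 Cell-free binding assay with extracted human protein, read by TR-FRET 1 h after chemical dosing. Loss of signal relative to DMSO baseline indicates binding. Primary screen used duplicate single concentration (25 uM); actives followed up in concentration series.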
SMILES,AC50,outcome
C=CC1(C)OC(=O)N(c2cc(Cl)cc(Cl)c2)C1=O (stereo unspecified),37.4 µM (active),–
CCCN(CCC)c1c([N+](=O)[O-])cc(S(N)(=O)=O)cc1[N+](=O)[O-],–,inactive
N#Cc1cc(Br)c(O)c(Br)c1,–,inactive
CCCCNC(=O)OCC#CI,6.55 µM (active),–

# Target: PGR (gene 5241) (UniProt P06401)
# Sequence (P06401 whole entry, looked up): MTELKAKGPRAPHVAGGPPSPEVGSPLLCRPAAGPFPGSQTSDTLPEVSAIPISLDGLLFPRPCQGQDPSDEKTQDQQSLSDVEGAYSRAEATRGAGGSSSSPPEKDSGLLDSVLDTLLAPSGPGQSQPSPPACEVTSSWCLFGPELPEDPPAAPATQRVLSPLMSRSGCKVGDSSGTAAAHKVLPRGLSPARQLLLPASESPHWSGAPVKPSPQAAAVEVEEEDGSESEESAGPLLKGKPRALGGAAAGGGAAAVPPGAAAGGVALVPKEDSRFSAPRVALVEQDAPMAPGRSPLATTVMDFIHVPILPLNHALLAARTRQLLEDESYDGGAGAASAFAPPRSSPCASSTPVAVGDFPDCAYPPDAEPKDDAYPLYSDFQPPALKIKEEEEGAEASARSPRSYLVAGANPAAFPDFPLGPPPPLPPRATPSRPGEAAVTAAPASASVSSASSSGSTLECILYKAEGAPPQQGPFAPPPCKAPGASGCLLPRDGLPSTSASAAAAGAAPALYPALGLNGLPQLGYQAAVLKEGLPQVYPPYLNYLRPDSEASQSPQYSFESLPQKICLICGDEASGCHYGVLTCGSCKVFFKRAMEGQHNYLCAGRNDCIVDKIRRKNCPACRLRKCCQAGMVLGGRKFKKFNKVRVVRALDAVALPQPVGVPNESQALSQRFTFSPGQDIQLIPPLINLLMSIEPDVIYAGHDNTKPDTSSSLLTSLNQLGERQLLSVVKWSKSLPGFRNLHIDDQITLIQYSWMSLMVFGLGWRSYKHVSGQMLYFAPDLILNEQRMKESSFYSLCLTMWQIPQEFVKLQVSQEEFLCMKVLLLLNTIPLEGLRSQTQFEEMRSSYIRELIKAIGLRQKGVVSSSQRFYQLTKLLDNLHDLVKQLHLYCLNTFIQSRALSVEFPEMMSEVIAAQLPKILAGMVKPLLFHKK
# Experiment: NVS_NR_hPR: NovaScreen (NVS) Nuclear Receptor Binding Assay for human Progestron Receptor (PR) (AID 2283360);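 note: active means loss of bound radioligand signal versus DMSO baseline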
# Summary of the method: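 T47D-derived receptor preparation, cell-free, with tritiated or iodinated radioligand displacement measured by scintillation 18 h post-dosing. Single 25 uM duplicate screen, then concentration series; signal loss relative to DMSO.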
SMILES,outcome,AC50
CCOP(=S)(OCC)SCn1c(=O)oc2cc(Cl)ccc21,inactive,–
CCOC(=O)CC(SP(=S)(OC)OC)C(=O)OCC (stereo unspecified),inactive,–
CO/C=C(/C(=O)OC)c1ccccc1Oc1cc(Oc2ccccc2C#N)ncn1,inactive,–
CCCN(CCC)c1c([N+](=O)[O-])cc(S(N)(=O)=O)cc1[N+](=O)[O-],–,4.36 µM (active)
CCNc1nc(Cl)nc(NC(C)C)n1,inactive,–
CCCCOC(=O)c1ccccc1C(=O)OCCCC,inactive,–
CON(C)C(=O)Nc1ccc(Cl)c(Cl)c1,inactive,–
CNC(=O)ON=CC(C)(C)SC,inactive,–
CC1COC(Cn2cncn2)(c2ccc(Oc3ccc(Cl)cc3)cc2Cl)O1 (stereo unspecified),inactive,–
CCCC1COC(Cn2cncn2)(c2ccc(Cl)cc2Cl)O1 (stereo unspecified),inactive,–
CCCCNC(=O)OCC#CI,inactive,–
